Screening data: PubChem BioAssay, National Center for Advancing Translational Sciences (NCATS)
Rows were chosen to be rich in hits. Some 12% of all compounds tested hit in one or more screens of this group.
BAZ2B inh – qHTS Assay for Inhibitors of BAZ2B. AlphaScreen BAZ2B-H3K14Ac peptide displacement. Bromodomain adjacent to zinc finger domain protein 2B (Homo sapiens), Q9UIF8. 360,000 compounds, 4.4% hits. Potency, µM (top dose mostly 114 µM), for the others: top-dose activity change, negative = inhibition, usual class: inhibitors; also: potency is read from the fitted curve at half-maximal effect; % is scaled to controls: 0 for no effect and ±100 for the full control effect; nearly all actives have a fitted effect of over 60% in size
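Complex of BAZ2B and biotin-H3K14Ac (50 nM apiece) forms over 30 min at RT, then faces library compounds up to 110 uM for another 30 min; AlphaScreen beads added, 20 min dark incubation, luminescence read.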
PLK1 PBD inh – qHTS for Inhibitors of PLK1-PDB (polo-like kinase 1 - polo-box domain): Primary Screen. 360,000 compounds, 2.8% hits. Plk1 PBD binding of FITC phosphopeptide, fluorescence polarization. Potency, µM, without a hit: max response, negative = inhibition, actives largely listed as inhibitors. AID 720504, 2013. Serine/threonine-protein kinase PLK1 (Homo sapiens), P53350; also: potency is read from the fitted curve at half-maximal effect; series mostly up to about 57 µM; % is scaled to controls: 0 for no effect and ±100 for the full control effect; nearly all actives have a fitted effect of over 65% in size
Target sequence (P53350 whole entry, looked up, the tested form may be a part): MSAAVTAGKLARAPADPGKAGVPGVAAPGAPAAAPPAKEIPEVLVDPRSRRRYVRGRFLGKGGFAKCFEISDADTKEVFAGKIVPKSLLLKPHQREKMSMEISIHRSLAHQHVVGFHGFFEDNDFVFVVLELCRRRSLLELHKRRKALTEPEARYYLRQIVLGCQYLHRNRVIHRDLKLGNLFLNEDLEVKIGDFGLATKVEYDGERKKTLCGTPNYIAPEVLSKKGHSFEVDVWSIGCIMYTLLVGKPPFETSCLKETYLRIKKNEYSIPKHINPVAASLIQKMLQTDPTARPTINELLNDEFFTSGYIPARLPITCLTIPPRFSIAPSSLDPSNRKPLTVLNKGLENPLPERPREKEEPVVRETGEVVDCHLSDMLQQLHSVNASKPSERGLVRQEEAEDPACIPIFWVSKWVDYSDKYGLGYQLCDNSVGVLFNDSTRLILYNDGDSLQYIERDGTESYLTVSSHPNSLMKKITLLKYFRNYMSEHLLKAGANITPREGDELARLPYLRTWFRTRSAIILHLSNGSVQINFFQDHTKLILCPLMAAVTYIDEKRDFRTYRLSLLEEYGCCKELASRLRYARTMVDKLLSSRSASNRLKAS
HP1b binding inh – HTS for Inhibitors of HP1-beta Chromodomain Interactions with Methylated Histone Tails; Chromobox protein homolog 1 (Homo sapiens), P83916; AlphaScreen HP1-beta / biotin-H3K9me3 peptide binding; Potency, µM (doses to about 114 µM), inactives show at the top dose activity change, negative = inhibition, usual class: inhibitors; 390,000 compounds, 0.56% hits; AID 540317, 2011; also: potency is read from the fitted curve at half-maximal effect; nearly all actives have a fitted effect of over 70% in size
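HP1-beta protein (50 nM final) preincubated 30 min at room temperature with biotinylated H3(1-18)K9me3 peptide (50 nM) in PBS pH 7.4, 0.01% Tween-20, then compound added for 30 min. AlphaScreen streptavidin donor/nickel chelate acceptor beads (10 ug/mL final), 30 min dark, luminescence read.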
PI5P4K alpha inh – qHTS for Inhibitors of phosphatidylinositol 5-phosphate 4-kinase (PI5P4K). max response, %. 330,000 compounds, 1.2% hits. AID 652105, 2013. Phosphatidylinositol 5-phosphate 4-kinase type-2 alpha (Homo sapiens), P48426. PI5P4Kalpha enzyme, ADP-Glo luminescence, 60 min; active compounds read low; active = max response of -50% or lower; inconclusive = between -30% and -50%; inactive = -30% or higher; also: value at the top dose of about 77 µM; % is scaled to controls: 0 for no effect and ±100 for the full control effect
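ADP-Glo luminescence end-point read after a 60 min room-temperature kinase reaction of PI5P4Kalpha plus substrate, initiated with ATP at 5 microM final. Buffer: 0.038 M HEPES pH 7.4, EGTA, 0.1% CHAPS, 5% DMSO.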
JMJD2A Tudor inh – qHTS Assay for Inhibitors of JMJD2A-Tudor Domain; Lysine-specific demethylase 4A (Homo sapiens), O75164; AlphaScreen JMJD2A-Tudor / H3K4me3 peptide binding; Potency, µM (series often up to 114 µM), without a hit: top-dose activity change, negative = inhibition, usual class: inhibitors; 390,000 compounds, 4.4% hits; AID 504339, 2011; also: potency is read from the fitted curve at half-maximal effect; % is scaled to controls: 0 for no effect and ±100 for the full control effect; nearly all actives have a fitted effect of over 50% in size
G9a inh – qHTS Assay for Inhibitors of Histone Lysine Methyltransferase G9a; Histone-lysine N-methyltransferase EHMT2 (Homo sapiens), Q96KQ7; G9a H3K9 monomethylation, AlphaScreen, 2 h; Potency, µM (top dose mostly 102 µM), inactives show top-dose activity, negative = inhibition, most hits filed as inhibitors; 350,000 compounds, 8.8% hits; AID 504332, 2011; also: potency is read from the fitted curve at half-maximal effect; % is scaled to controls: 0 for no effect and ±100 for the full control effect; nearly all actives have a fitted effect of over 75% in size
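AlphaScreen read-out: biotin-H3K9 peptide (500 nM) methylation by 20 nM enzyme with 20 uM SAM, 2 h at room temperature after 15 min compound preincubation; anti-monomethyl H3K9 antibody plus donor/acceptor beads, 10 min dark.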
Numbers without * were called inactive; ? = inconclusive; . = no result given; [ ] = another dose, or the depositor's remark. Unless noted, calls follow the shape of the dose curve; as a rule, active = well fitted curve in the direction sought with a large enough effect; inconclusive = small, poorly fitted or top-dose-only effect, or another doubt; inactive = no such curve, though single readings can be large; an effect the other way counts as inactive or inconclusive.

SMILES	BAZ2B inh	PLK1 PBD inh	HP1b binding inh	PI5P4K alpha inh	JMJD2A Tudor inh	G9a inh
O=S(=O)(c1ccccc1Cl)N1CCN(c2nc(-c3cccs3)nc3ccccc23)CC1	.	.	46%	.	-2%	.
CC1CCC(Nc2nc3c(-c4cccc(C(F)(F)F)c4)nnn3c3ccccc23)CC1 (centres undefined)	45%	.	164%	.	21%	74%[59 µM]
COc1cc(OC)c2ccc(=O)oc2c1C(CC(=O)N1CCN(c2ccccc2)CC1)c1ccc2c(c1)OCO2 (centres undefined)	40µM*	-18%	-27%	-14	40µM*	13%[12.7 µM]
COc1ccc(-c2nc3n(n2)C(c2ccccc2OC)C(C(=O)Nc2cccnc2)=C(C)N3)cc1 (centres undefined)	-12%	.	31%	.	-20%	45%[59 µM]
Cc1cc(=O)n2[nH]c(-c3ccco3)nc2n1	0%	-7%	42%	.	-12%	-17%[59 µM]
Oc1[nH]c2ccccc2c1N=NC(=S)N1CCOCC1	22µM*	?	-19%	-28	7.1µM*	32µM*
Clc1ccc(-c2nc3cnccn3c2Nc2ccc3c(c2)OCO3)cc1	45µM*	-16%	?	-9	50µM*	16µM*
Cc1cccc(/C=C/C(=O)c2ccc([N+](=O)[O-])o2)c1	?	?	17%	-8	-32%	-17%[2.33 µM]
CCC(=O)Nc1ccccc1-c1nc2ccccc2n(CC(=O)c2ccc(Cl)cc2)c1=O	?	.	28%	.	-16%	?
Cc1ccc(/C=C/S(=O)(=O)NCC(=O)OCC(=O)Nc2c(F)cccc2F)cc1	3%	-13%	13%	1	-13%	20µM*
Cc1ccc(NC(=O)C2CCN(S(=O)(=O)c3c(C)noc3C)CC2)c(C)c1	2%	.	26%	.	-3%	10%[59 µM]
CC(C)NC(=O)CN1C(=O)c2cccnc2Sc2ccccc21	-17%	.	20%	.	-8%	24%[59 µM]
C=CCn1c(C)cc(C(=O)CSc2n[nH]c(N)n2)c1C	-2%	-7%	8%	3	?	32µM*
COc1ccc(-c2noc(CN(C(=O)C(C)Oc3ccc(C)cc3)C(C)C)n2)cc1 (centres undefined)	0%	.	25%	.	-12%	2%[59 µM]
Cc1nc(-c2ccc(S(=O)(=O)Oc3ccccc3Cl)s2)cs1	24%	-10%	70%	12	68%	35%
O=c1[nH]c2ccc(S(=O)(=O)Nc3ccccc3O)cc2[nH]1	-32%	-5%	19%	-4	-8%	2.2µM*
Cc1cc(C)n2nc(C(=O)OCC(=O)c3ccc(F)cc3)nc2n1	-6%	3%	13%	-27	-17%	56µM*
O=C(Cc1nc(-c2ccc([N+](=O)[O-])cc2)cs1)Nc1ccccc1	-34%	-8%	7%	.	-13%	.
Cc1cc2c(cc1NS(=O)(=O)c1ccc(F)cc1)n(C)c(=O)c(=O)n2C	0%	.	35%	.	-8%	-3%[59 µM]
Cc1nnc(SCC(=O)c2c(N)n(C)c(=O)n(C)c2=O)[nH]c1=O	-3%	24µM*	-3%	1	-16%[11.4 µM]	-32%
COc1ccc(Cl)cc1NCCC(O)c1ccc(F)cc1 (centres undefined)	?	-12%	-1%	26	?	35µM*
CC(C)N(C(=O)CSc1nnc(CN2CCCCCC2=O)n1-c1ccccn1)C(C)C	-27%	-9%	?	.	89µM*	?
CSc1nsc(SCC(=O)Nc2ccc(OC(C)=O)cc2)n1	-7%	0%	52%	1	1%	-26%
C#CCOCCOCCOCCNc1nc(N2CCN(C(=O)[C@H](CCCCN)n3cc([C@@H](N)C(C)CC)nn3)CC2)nc(N2CCN(C(=O)[C@H](CCCCN)n3cc([C@@H](N)CO)nn3)CC2)n1 (some centres undefined)	22µM*	.	.	.	.	?
O=C(NNC(=O)c1cccc2ccccc12)c1ccccc1O	-7%	-25%	33%	3	-9%	-5%
SMILES	BAZ2B inh	PLK1 PBD inh	HP1b binding inh	PI5P4K alpha inh	JMJD2A Tudor inh	G9a inh
O=C1CCSc2ccc(S(=O)(=O)Nc3cccc(C(F)(F)F)c3)cc2N1	7%[57.1 µM]	.	36%	.	3%	1%[59 µM]
COc1ccc(-n2nc(C(=O)N3CCCCC3)c3c4ccccc4n(C)c3c2=O)cc1Cl	.	.	67%	.	-9%	25%[59 µM]
O=C(CNc1ccc2ccccc2c1)N/N=C/c1ccc(C(=O)O)cc1	?	-1%	21%	8	-19%	?
CCc1nnc(SCC(=O)Nc2ccc(N3CCOCC3)cc2)o1	4%	2%	10%	0	-12%	-1%[12.7 µM]
CCC(C)(C)C1CCc2[nH]nc(C(=O)O)c2C1 (centres undefined)	?	-4%	21%	-5	-17%	2%[2.33 µM]
COc1ccc(NC(=S)Nn2cnnc2)cc1OC	-33%	15µM*	?	-2	18µM*	4µM*
CCOc1ccc(CN2CCN(S(=O)(=O)c3ccc(Cl)cc3)CC2)cc1	-1%	.	-32%	.	?	2.2µM*
CCSc1ccccc1C(=O)n1nnc2ccccc21	35%	5.6µM*	97%	.	66%	-7%[59 µM]
CC(C)(C)C(=O)Nc1nc2c(s1)CN(Cc1ccccc1)CC2	-33%	-15%	5%	1	-17%[11.4 µM]	18µM*
CC(C)c1cnc2c(c1SCC(=O)Nc1ccc(OC(F)(F)F)cc1)c(=O)n(C)c(=O)n2C	3%	.	29%[57 µM]	.	-10%	?
O=C1CN(C(=O)COc2ccccc2Cl)c2ccccc2N1	-5%	4%	31%	-3	-11%	?
COc1ccc(NC(=O)c2c(NC(=O)CNCc3ccco3)sc3c2CCC3)c(OC)c1	3%	-3%	16%	-7	-14%	22%[12.7 µM]
Clc1cccc(/C=N/N2CCN(Cc3ccccc3)CC2)c1	40µM*	5%	?	13	50µM*	45µM*
O=C(CSc1ncccn1)Nc1ncc(C(F)(F)F)cc1Cl	-16%	-9%	40%	-6	5%	20µM*
CCCC(C)c1nnc(NC(=O)CCS(=O)(=O)Cc2ccccc2)s1 (centres undefined)	-4%	13µM*	-19%	-11	-26%	25µM*
